A number with no mark means an inactive call. Results filed as inconclusive are left out. Where a call stands in place of a potency, no number is given. Activity calls are given as the source filed them. Unless noted, calls follow the shape of the dose curve; as a rule, active = well fitted curve in the direction sought with a large enough effect in the repeat runs; inconclusive = weak or mixed curves; inactive = no such curve, though single readings can be large; an effect the other way counts as inactive or inconclusive.
Key:
[1] = molecular target: Thyrotropin receptor (Homo sapiens) (UniProt P16473); experiment: qHTS assay to identify small molecule antagonists of the thyroid stimulating hormone receptor (TSHR) signaling pathway (AID 1259385; calls by dose curve; also: nearly all actives have a fitted effect of over 20% in size)
Thyrotropin receptor (Homo sapiens), sequence (P16473 whole entry, looked up): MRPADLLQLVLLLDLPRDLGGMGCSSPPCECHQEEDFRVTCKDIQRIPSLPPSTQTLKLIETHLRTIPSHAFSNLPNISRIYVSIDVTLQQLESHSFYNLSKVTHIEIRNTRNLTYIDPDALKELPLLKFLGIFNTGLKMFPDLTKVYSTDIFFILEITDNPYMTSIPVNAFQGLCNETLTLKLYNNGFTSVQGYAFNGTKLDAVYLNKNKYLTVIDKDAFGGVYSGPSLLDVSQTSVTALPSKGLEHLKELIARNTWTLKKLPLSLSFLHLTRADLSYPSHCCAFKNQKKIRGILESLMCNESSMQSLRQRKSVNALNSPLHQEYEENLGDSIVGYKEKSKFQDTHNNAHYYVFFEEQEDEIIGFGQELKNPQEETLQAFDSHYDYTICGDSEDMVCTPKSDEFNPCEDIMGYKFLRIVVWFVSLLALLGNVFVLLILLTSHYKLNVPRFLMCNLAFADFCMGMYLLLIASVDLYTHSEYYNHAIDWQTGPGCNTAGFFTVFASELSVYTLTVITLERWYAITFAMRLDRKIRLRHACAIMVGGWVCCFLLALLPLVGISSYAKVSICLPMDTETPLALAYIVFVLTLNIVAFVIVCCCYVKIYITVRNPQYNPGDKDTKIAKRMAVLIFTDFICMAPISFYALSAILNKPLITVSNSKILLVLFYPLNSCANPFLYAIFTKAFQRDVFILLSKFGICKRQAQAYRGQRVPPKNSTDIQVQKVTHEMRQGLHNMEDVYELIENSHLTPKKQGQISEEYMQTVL
Method in brief: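 Antagonist mode: compound-treated TSHR-expressing HEK293 cells were stimulated with 1.5 ng/mL TSH (final) in presence of Ro20-1724 for 30 min at RT. HTRF cAMP detection after 1 h; each compound tested at 15 concentrations, triplicate.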

[2] = qHTS assay to identify small molecule agonists of the estrogen receptor alpha (ER-alpha) signaling pathway in the presence of an antagonist - cell viability counter screen (AID 1259386);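 also: cells exposed to compounds for 22 h at 37 °C before the viability read; nearly all actives have a fitted effect of over 30% in size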; also: potency is read from the fitted curve at half-maximal effect; as to activity change, negative = cytotoxicity: series mostly up to about 92 µM
Method in brief: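 Viability counter screen using VM7Luc4E2 (full-length ER-alpha, four ERE-luciferase). The cells were treated with compounds alongside ICI-182,780 10.0nM for 22hr, and live-cell protease fluorescence was quantified with CellTiter-Fluor.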

[3] = qHTS assay to identify small molecule antagonists of the TGF-beta/Smad signaling pathway - cell viability counter screen (AID 1346824); also: nearly all actives have a fitted effect of over 50% in size
Method in brief: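 Cytotoxicity counter-screen run in the same wells as the beta-lactamase Smad reporter read: CellTiter-Glo luminescence after 30 min at room temperature. HEK 293T SBE-bla cells had 5 hr compound exposure at 37 C with TGF-beta1 (0.25 ng/mL stock).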

[4] = qHTS assay to identify small molecule agonists of the TGF-beta/Smad signaling pathway - cell viability counter screen (AID 1346829); also: top concentration of the series differs between compounds; nearly all actives have a fitted effect of over 45% in size
Method in brief: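 Compound-treated SBE-bla HEK 293T cells (5 hr, 37 C) were assessed for viability with CellTiter-Glo in parallel with the reporter read.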

[5] = molecular target: Thyrotropin-releasing hormone receptor (Homo sapiens) (UniProt P34981); experiment: qHTS assay to identify small molecule antagonists of the thyrotropin-releasing hormone receptor (TRHR) signaling pathway (AID 1346877; active = well fitted inhibition curve with a large enough effect in the repeat runs, not every such curve was filed as active; also: series mostly up to about 51 µM)
Thyrotropin-releasing hormone receptor (Homo sapiens), sequence (P34981 whole entry, looked up): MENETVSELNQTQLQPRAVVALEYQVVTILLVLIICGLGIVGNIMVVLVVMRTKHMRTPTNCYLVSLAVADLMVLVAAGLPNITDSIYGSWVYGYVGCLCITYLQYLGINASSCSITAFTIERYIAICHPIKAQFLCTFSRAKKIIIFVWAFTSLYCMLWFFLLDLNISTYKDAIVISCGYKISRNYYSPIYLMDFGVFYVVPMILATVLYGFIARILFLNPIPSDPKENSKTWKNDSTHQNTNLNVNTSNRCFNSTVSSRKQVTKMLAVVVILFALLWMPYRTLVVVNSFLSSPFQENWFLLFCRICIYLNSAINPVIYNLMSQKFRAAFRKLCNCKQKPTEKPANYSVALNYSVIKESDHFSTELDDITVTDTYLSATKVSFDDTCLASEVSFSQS
Method in brief: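 Following an 18 h incubation at 37 °C and a 2 h calcium dye load, TRHR-HEK293 cells were exposed to compound (5 min, room temperature) and challenged with TRH, 1 nM final.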

[6] = molecular target: Thyrotropin-releasing hormone receptor (Homo sapiens) (UniProt P34981); experiment: qHTS assay to identify small molecule agonists of the thyrotropin-releasing hormone receptor (TRHR) signaling pathway (AID 1346891; calls by dose curve;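 also: HEK293 cells expressing TRHR with calcium dye readout; series mostly up to about 58 µM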)
Method in brief: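 Kinetic fluorescence (3 min, 1 s intervals) reported intracellular calcium after compound transfer onto TRHR-Hek293 cells pre-loaded with dye for 2 h at 37 °C.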

[7] = Human pregnane X receptor (PXR) small molecule agonists, qHTS cell viability counter screen (AID 1346977); also: nearly all actives have a fitted effect of over 50% in size; also: potency is read from the fitted curve at half-maximal effect
Method in brief: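 HepG2 cells stably carrying the PXR-Luc reporter are cultured with 5% charcoal-stripped FBS and treated with compounds for 24hr. CellTiter-Fluor is added at 23hr and fluorescence is read after 1hr.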

[8] = Caspase-3/7 induction in HepG2 cells by small molecules, qHTS assay (AID 1346978); also: nearly all actives have a fitted effect of over 15% in size
Method in brief: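 Caspase-3/7 induction was measured by Caspase-Glo 3/7 luminescence (30 min, room temperature) after a 17 hr compound exposure of wild-type HepG2 cells seeded at 2,000 per well and pre-incubated 5 hr.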

[9] = Caspase-3/7 induction in CHO-K1 cells by small molecules, qHTS cell viability counter screen (AID 1346979); also: nearly all actives have a fitted effect of over 35% in size; also: potency is read from the fitted curve at half-maximal effect
Method in brief: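 Seeding: 1,500 CHO-K1 cells/well. Rest: 5hr, 37C. Treatment: compounds in DMSO, 16hr. Read: CellTiter-Fluor, 1hr, fluorescence.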

[10] = Caspase-3/7 induction in CHO-K1 cells by small molecules, qHTS assay (AID 1346980); also: nearly all actives have a fitted effect of over 15% in size
Method in brief: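 Luminescent Caspase-Glo 3/7 read (30min, room temperature) quantified apoptosis induction. Cells were wild-type CHO-K1, treated with compound for 17hr at 37 C and 5% CO2.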

[11] = Caspase-3/7 induction in HepG2 cells by small molecules, qHTS cell viability counter screen (AID 1346981); also: nearly all actives have a fitted effect of over 30% in size; also: potency is read from the fitted curve at half-maximal effect; as to activity change, negative = cytotoxicity: series mostly up to about 92 µM
Method in brief: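 Viability determined by CellTiter-Fluor fluorescence in HepG2 wells also used for the luminescent Caspase-Glo 3/7 read. Compounds were present for 16 hr at 37 C, 5% CO2 before reagent addition.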

[12] = qHTS assay to identify small molecule antagonists of the progesterone receptor (PR) signaling pathway - cell viability counter screen (AID 1346798); also: nearly all actives have a fitted effect of over 50% in size; also: potency is read from the fitted curve at half-maximal effect; as to activity change, negative = cytotoxicity: series mostly up to about 92 µM
Method in brief: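 Viability was determined by ATP-based luminescence (CellTiter-Glo) in PR-UAS-bla HEK293T cells cultured in 2% charcoal-stripped serum and incubated 16 hr with compounds under R5020 stimulation.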

[13] = qHTS assay to identify small molecule agonists of the progesterone receptor (PR) signaling pathway - cell viability counter screen (AID 1346799; calls by dose curve; also: nearly all actives have a fitted effect of over 45% in size; also: potency is read from the fitted curve at half-maximal effect)
Method in brief: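 Viability was scored by ATP luminescence (CellTiter-Glo, 30 min, room temperature) in the same wells used for the reporter readout, after 16 hr compound exposure of PR-UAS-bla HEK293T cells.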

[14] = qHTS assay to identify small molecule agonists of the TGF-beta/Smad signaling pathway (AID 1346859; active = well fitted activation curve with a large enough effect in the signal ratio in the repeat runs, not every such curve was filed as active; the % refers to the signal ratio; also: series mostly up to about 77 µM)
Method in brief: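 Dual-wavelength fluorescence (460/530 nm emission) quantified beta-lactamase expression under the Smad binding element in HEK 293T cells following 5 hr compound treatment at 37 C.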

[15] = molecular target: Nuclear receptor subfamily 1 group I member 2 (Homo sapiens) (UniProt O75469); experiment: Human pregnane X receptor (PXR) small molecule agonists, qHTS assay (AID 1346982); also: nearly all actives have a fitted effect of over 35% in size
Nuclear receptor subfamily 1 group I member 2 (Homo sapiens), sequence (O75469 whole entry, looked up): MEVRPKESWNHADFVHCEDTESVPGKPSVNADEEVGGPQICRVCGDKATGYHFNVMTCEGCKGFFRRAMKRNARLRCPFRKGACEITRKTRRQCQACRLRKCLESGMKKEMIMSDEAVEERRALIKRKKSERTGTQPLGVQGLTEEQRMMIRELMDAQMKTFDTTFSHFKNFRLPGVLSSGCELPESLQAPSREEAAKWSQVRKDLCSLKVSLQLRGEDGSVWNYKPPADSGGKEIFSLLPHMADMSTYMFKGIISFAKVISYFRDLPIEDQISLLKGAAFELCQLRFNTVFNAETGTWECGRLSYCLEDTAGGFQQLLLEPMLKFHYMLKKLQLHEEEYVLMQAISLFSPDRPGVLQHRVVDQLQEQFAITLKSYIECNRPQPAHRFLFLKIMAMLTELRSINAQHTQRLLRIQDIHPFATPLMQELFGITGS
Method in brief: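 Compound-induced hPXR transactivation of a CYP3A4 luciferase reporter was scored in HepG2 PXR-Luc cells over 24 hr at 37 C, 5% CO2, by luminescence.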

[16] = molecular target: Cytochrome P450 2D6 (Homo sapiens) (UniProt P10635); experiment: Cytochrome P450 Family 2 Subfamily D Member 6 (CYP2D6) small molecule antagonists: luciferase reporter qHTS assay (AID 1671196); also: nearly all actives have a fitted effect of over 50% in size; also: potency is read from the fitted curve at half-maximal effect; as to activity change, negative = inhibition: series mostly up to about 120 µM
Cytochrome P450 2D6 (Homo sapiens), sequence (P10635 whole entry, looked up): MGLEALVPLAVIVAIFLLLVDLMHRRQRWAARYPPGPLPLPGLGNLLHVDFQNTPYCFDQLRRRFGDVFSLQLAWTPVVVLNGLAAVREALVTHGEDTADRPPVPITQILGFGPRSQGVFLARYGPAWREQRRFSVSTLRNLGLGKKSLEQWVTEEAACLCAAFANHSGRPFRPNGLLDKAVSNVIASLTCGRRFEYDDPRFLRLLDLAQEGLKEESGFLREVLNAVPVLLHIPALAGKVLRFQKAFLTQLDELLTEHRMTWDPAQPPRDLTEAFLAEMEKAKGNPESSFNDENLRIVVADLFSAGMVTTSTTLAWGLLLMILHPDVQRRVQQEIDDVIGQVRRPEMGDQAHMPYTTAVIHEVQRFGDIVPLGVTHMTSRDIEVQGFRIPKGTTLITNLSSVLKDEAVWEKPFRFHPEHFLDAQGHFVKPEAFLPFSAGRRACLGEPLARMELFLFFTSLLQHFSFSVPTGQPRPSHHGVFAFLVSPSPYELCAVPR
Method in brief: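 Each well received CYP2D6 with its proluciferin substrate and chemical, sat 10 min, then got NADPH regeneration solution for 1 h at room temperature. Luminescence in RLU served as the activity measure.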

[17] = molecular target: Progesterone receptor (Homo sapiens) (UniProt P06401); experiment: qHTS assay to identify small molecule agonists of the progesterone receptor (PR) signaling pathway (AID 1346784; calls by dose curve; also: nearly all actives have a fitted effect of over 30% in size; also: potency is read from the fitted curve at half-maximal effect)
Progesterone receptor (Homo sapiens), sequence (P06401 whole entry, looked up): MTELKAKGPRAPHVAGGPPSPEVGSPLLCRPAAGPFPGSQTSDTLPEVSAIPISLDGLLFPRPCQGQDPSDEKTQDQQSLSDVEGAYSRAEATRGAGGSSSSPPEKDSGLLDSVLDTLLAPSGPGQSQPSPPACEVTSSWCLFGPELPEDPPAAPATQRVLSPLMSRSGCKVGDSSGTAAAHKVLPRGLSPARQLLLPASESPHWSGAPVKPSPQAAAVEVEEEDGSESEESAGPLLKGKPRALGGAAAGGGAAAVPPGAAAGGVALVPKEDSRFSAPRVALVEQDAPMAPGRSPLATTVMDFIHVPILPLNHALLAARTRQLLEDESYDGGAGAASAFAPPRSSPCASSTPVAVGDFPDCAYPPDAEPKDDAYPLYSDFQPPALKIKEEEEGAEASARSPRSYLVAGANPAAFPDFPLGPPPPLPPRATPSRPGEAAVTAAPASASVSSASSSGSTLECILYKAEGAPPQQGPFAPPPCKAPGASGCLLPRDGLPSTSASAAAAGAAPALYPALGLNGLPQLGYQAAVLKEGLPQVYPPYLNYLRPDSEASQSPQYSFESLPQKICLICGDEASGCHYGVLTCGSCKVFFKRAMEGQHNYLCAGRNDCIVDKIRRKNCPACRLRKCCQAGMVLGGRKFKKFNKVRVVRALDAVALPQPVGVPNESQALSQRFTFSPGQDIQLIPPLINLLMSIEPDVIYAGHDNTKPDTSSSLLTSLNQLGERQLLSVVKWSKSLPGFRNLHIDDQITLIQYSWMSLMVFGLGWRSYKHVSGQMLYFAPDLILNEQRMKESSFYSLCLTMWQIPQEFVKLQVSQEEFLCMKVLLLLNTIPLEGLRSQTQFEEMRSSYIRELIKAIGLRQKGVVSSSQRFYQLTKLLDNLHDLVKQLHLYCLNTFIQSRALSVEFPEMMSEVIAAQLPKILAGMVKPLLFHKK
Method in brief: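 The screen uses PR-UAS-bla HEK 293T cells in charcoal-stripped serum (2%). Compounds are applied for 16 hr at 37C after a 6 hr pre-incubation, and reporter activity is detected with a FRET beta-lactamase substrate after 2 hr at room temperature.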

[18] = molecular target: Progesterone receptor (Homo sapiens) (UniProt P06401); experiment: qHTS assay to identify small molecule antagonists of the progesterone receptor (PR) signaling pathway (AID 1346795; active = well fitted inhibition curve with a large enough effect in the signal ratio in the repeat runs, not every such curve was filed as active; the % refers to the signal ratio)
Method in brief: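 After 6 hr plating at 37C in 2% stripped-serum medium, PR-UAS-bla HEK293T cells got compounds, then 1 nM R5020. Sixteen hours later, LiveBLAzer substrate was applied for 2 hr at room temperature and fluorescence was recorded.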

[19] = molecular target: Nuclear receptor subfamily 1 group I member 2 (Rattus norvegicus) (UniProt Q9R1A7); experiment: Rat pregnane X receptor (rPXR) activation by small molecules, qHTS assay (AID 1346983); details: rPXR luciferase reporter cells, One-Glo luminescence, 24 h; max activation: hits give high values; also: nearly all actives have a fitted effect of over 20% in size
Nuclear receptor subfamily 1 group I member 2 (Rattus norvegicus), sequence (Q9R1A7 whole entry, looked up): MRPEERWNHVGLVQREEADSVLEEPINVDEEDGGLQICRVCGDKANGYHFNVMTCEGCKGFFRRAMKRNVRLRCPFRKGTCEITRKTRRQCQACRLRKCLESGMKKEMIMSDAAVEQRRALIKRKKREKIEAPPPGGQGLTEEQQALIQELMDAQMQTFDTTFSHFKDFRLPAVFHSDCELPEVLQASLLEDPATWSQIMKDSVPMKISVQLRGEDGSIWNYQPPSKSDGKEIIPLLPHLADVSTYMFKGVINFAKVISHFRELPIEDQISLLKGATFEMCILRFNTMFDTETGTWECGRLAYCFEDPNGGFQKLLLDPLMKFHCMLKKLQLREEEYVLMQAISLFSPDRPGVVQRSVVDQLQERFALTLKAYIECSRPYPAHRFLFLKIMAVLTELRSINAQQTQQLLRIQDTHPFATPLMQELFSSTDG
Method in brief: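 Luminescent readout (One-Glo luciferase, 30 min room temperature) followed 24 hr compound treatment at 37 C of rPXR cells plated 2,000 per well and preincubated 5hr; qHTS format with compounds delivered in DMSO.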

[20] = molecular target: Nuclear receptor subfamily 1 group I member 2 (Homo sapiens) (UniProt O75469); experiment: Human pregnane X receptor (PXR) activation by small molecules, qHTS assay (AID 1346985); also: nearly all actives have a fitted effect of over 40% in size
Method in brief: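 DPX-2 cells (HepG2 co-transfected with a PXR response element and a CYP3A4-promoter luciferase construct) were seeded at 2,000 per well, rested 5 hr at 37C, then exposed to DMSO-dissolved compounds for 24 hr. Activation was read as luciferase luminescence.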

SMILES: CC(=O)Oc1cccc2c1C(=O)c1c(OC(C)=O)cc(C(=O)O)cc1C2=O
- Potency [1]: inactive
- Potency [2]: 29.8 µM (active)
- outcome [3]: inactive
- outcome [4]: inactive
- outcome [5]: inactive
- outcome [6]: inactive
- Potency [7]: 29.8 µM (active)
- Potency [8]: inactive
- Potency [9]: 29.8 µM (active)
- Potency [10]: inactive
- Potency [11]: 29.8 µM (active)

SMILES: O=C1c2ccccc2C(=O)C1c1ccc2cc(S(=O)(=O)O)cc(S(=O)(=O)O)c2n1
- Potency [1]: inactive
- Potency [2]: 26.3 µM (active)
- Potency [12]: 20.9 µM (active)
- Potency [13]: 18.6 µM (active)
- outcome [4]: inactive
- outcome [14]: inactive
- outcome [5]: inactive
- outcome [6]: inactive
- Potency [7]: 37.2 µM (active)
- Potency [8]: inactive
- Potency [9]: 33.1 µM (active)
- Potency [10]: inactive
- Potency [15]: inactive
- Potency [16]: inactive

SMILES: CCCC(=O)OCCC(C)C
- Potency [1]: inactive
- Potency [17]: inactive
- Potency [18]: inactive
- Potency [12]: inactive
- Potency [13]: inactive
- outcome [3]: inactive
- outcome [4]: inactive
- outcome [14]: inactive
- outcome [5]: inactive
- outcome [6]: inactive
- Potency [7]: inactive
- Potency [8]: inactive
- Potency [9]: inactive
- Potency [10]: inactive
- Potency [11]: inactive
- Potency [15]: inactive
- Potency [16]: inactive

SMILES: CCn1nc(Cc2ccccc2)cc1C1CCN(C[C@H]2C[C@H](N(C)[C@@H](C(=O)O)C(C)C)C[C@@H]2c2cccc(F)c2)CC1
- Potency [1]: inactive
- Potency [2]: inactive
- Potency [12]: inactive
- Potency [13]: inactive
- outcome [4]: inactive
- outcome [5]: inactive
- outcome [6]: inactive
- Potency [8]: inactive
- Potency [9]: inactive
- Potency [10]: inactive
- Potency [15]: inactive
- Potency [16]: 35.6 µM (active)

SMILES: Cc1nc(C)c(C)nc1C
- Potency [1]: inactive
- Potency [2]: inactive
- Potency [17]: inactive
- Potency [13]: 30.6 µM (active)
- outcome [4]: inactive
- outcome [14]: inactive
- outcome [5]: inactive
- outcome [6]: inactive
- Potency [7]: inactive
- Potency [8]: inactive
- Potency [9]: inactive
- Potency [10]: inactive
- Potency [11]: inactive
- Potency [15]: inactive

SMILES: COC=O
- activity change, negative = inhibition [1]: 4.44% [at 8.39 µM]
- activation [17]: 0.0776% [at 8.39 µM]
- activity change, negative = inhibition [18]: -3.19% [at 8.39 µM]
- activity change, negative = cytotoxicity [12]: 0.308% [at 8.39 µM]
- activity change, negative = cytotoxicity [13]: 7.63% [at 8.39 µM]
- viability change, negative = cytotoxic [3]: 2.71% [at 6.97 µM]
- activity change, negative = cytotoxicity [4]: 8.3% [at 6.97 µM]
- activation [14]: -0.257% [at 6.97 µM]
- activity, negative = inhibition [5]: 1.15% [at 4.65 µM]
- activation [6]: -1.05% [at 5.23 µM]
- activity change, negative = cytotoxicity [7]: 3.92% [at 8.39 µM]
- caspase activation [8]: -1.76% [at 8.39 µM]
- activity change, negative = cytotoxicity [9]: 2.52% [at 8.39 µM]
- caspase-3/7 activation [10]: -0.739% [at 8.39 µM]
- activation [15]: -0.203% [at 8.39 µM]

SMILES: O=C(O)c1ccc(O)c(O)c1
- Potency [1]: inactive
- Potency [2]: inactive
- Potency [18]: inactive
- Potency [13]: inactive
- outcome [3]: inactive
- outcome [4]: inactive
- outcome [14]: inactive
- outcome [5]: inactive
- outcome [6]: inactive
- Potency [7]: inactive
- Potency [8]: inactive
- Potency [9]: inactive
- Potency [10]: inactive

SMILES: CC1=CC(=C(c2ccc(N)cc2)c2ccc(N)cc2)C=CC1=N
- activity change, negative = inhibition [1]: 0.722% [at 8.39 µM]
- Potency [17]: 0.39 µM (active)
- activity change, negative = inhibition [18]: 5.6% [at 8.39 µM]
- activity change, negative = cytotoxicity [12]: 5.81% [at 8.39 µM]
- activity change, negative = cytotoxicity [13]: 0% [at 8.39 µM]
- viability change, negative = cytotoxic [3]: 12% [at 6.97 µM]
- activity change, negative = cytotoxicity [4]: 4.82% [at 6.97 µM]
- activation [14]: 8.28% [at 6.97 µM]
- caspase activation [8]: 0.381% [at 8.39 µM]
- caspase-3/7 activation [10]: 1.62% [at 8.39 µM]
- activation [15]: -7.87% [at 8.39 µM]
- max activation [19]: -21.7%
- Potency [20]: inactive

SMILES: CC(C)=CCC[C@H](C)CCO
- Potency [1]: inactive
- Potency [17]: inactive
- Potency [18]: inactive
- Potency [12]: inactive
- Potency [13]: inactive
- outcome [3]: inactive
- outcome [4]: inactive
- outcome [14]: inactive
- outcome [5]: inactive
- outcome [6]: inactive
- Potency [8]: inactive
- Potency [9]: inactive
- Potency [10]: inactive
- Potency [11]: inactive
- Potency [15]: inactive
- Potency [16]: inactive

From PubChem BioAssay (Tox21)
